Data from the supplement of paper PMC12350171.
Counter-ions that a name gives are not always drawn.

Experiments:
Conditions in all cases: 20 µM
[1] = system: Salmonella enterica typhimurium; assay: growth AUC normalised to DMSO control (fraction of control); higher = less growth inhibition, active = hit call of the paper
Procedure, shortened: (§1)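 After two anaerobic passages, pathogens were added at a starting OD578 of 0.01 to pre-reduced mGAM plates holding compound at 20 μM with 1% DMSO; hemin and NAD were supplemented for Haemophilus parainfluenzae. Sealed with breathable membranes, plates were read at OD578 hourly for 24 h, in three biological replicates. The trapezoidal rule, applied up to the exponential-to-stationary transition, gave the growth-curve AUC, which was normalised to DMSO controls on the same plate.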

[2] = system: Shigella flexneri; assay: as above
Procedure, shortened: as §1

[3] = system: Vibrio cholerae; assay: as above
Procedure, shortened: as §1

[4] = system: Yersinia pseudotuberculosis; assay: as above
Procedure, shortened: as §1

[5] = system: P. vulgatus RND KO; assay: growth AUC normalised to DMSO control (median) (fraction of control); higher = less growth inhibition, active = hit call of the paper
Procedure, shortened: (§2)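 In 96-well plates of mGAM seeded at OD578 0.01, strains that had been passaged twice overnight without oxygen were exposed to approved-drug library compounds at 20 μM with 1% DMSO. Hourly OD578 readings were taken for 24 h in an anaerobic incubator. The trapezoidal-rule area under the curve, with curves truncated at entry into stationary phase, was expressed relative to same-plate vehicle wells as the median of three biological replicates.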

[6] = system: P. vulgatus WT; assay: as above
Procedure, shortened: as §2

[7] = system: S. enterica typhimurium WT; assay: as above
Procedure, shortened: as §2

[8] = system: S. enterica typhimurium tolC KO; assay: as above
Procedure, shortened: as §2

Measured: growth AUC normalised to DMSO control
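Throughout, for growth AUC normalised to DMSO control (median): active when median AUC fell below 0.1.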

O=C1Nc2ccc(Cl)cc2[C@@](C#CC2CC2)(C(F)(F)F)O1 [Efavirenz]
inactive: [1] 0.997 | [2] 1.01 | [3] 0.999 | [4] 0.999 | [5] 0.715 | [6] 0.752 | [7] 1 | [8] 0.261

C[C@@H]1CCC[C@H](C)N1NC(=O)c1ccc(Cl)c(S(N)(=O)=O)c1 [Clopamide]
inactive: [1] 0.976 | [2] 0.97 | [3] 0.982 | [4] 0.992 | [5] 1 | [6] 0.981 | [7] 1.01 | [8] 0.988

CC(=O)Oc1ccccc1C(=O)Oc1ccccc1C(=O)O [Acetylsalicylsalicylic acid]
inactive: [1] 0.997 | [2] 0.973 | [3] 0.983 | [4] 0.932 | [5] 0.998 | [6] 1.04 | [7] 0.999 | [8] 0.997

CC[N+](C)(C)Cc1ccccc1Br [Bretylium tosylate]
inactive: [1] 1 | [2] 1.01 | [3] 1.02 | [4] 1.02 | [5] 0.995 | [6] 1.03 | [7] 1 | [8] 0.999

CC[N+](C)(CC)CCOC(=O)C1c2ccccc2Oc2ccccc21 [Methantheline bromide]
inactive: [1] 1 | [2] 1.01 | [3] 0.973 | [4] 1 | [5] 0.972 | [6] 0.981 | [7] 1 | [8] 0.995

Nc1nc(=S)c2ncn([C@@H]3O[C@H](CO)[C@@H](O)[C@H]3O)c2[nH]1 [Thioguanosine]
inactive: [3] 0.957 | [5] 1.03 | [6] 1.06 | [7] 0.849 | [8] 0.779
active: [1] 0.828 | [2] 0.0952 | [4] 0.826

c1ccc(CNc2ncnc3nc[nH]c23)cc1 [Aminopurine, 6-benzyl]
inactive: [1] 1 | [2] 1 | [3] 0.953 | [4] 1.01 | [5] 1 | [6] 0.985 | [7] 1 | [8] 0.995

COC(=O)Nc1nc2cc(C(=O)c3ccc(F)cc3)ccc2[nH]1 [Flubendazol]
inactive: [1] 1.02 | [2] 0.994 | [3] 0.993 | [4] 0.994 | [5] 1.04 | [6] 1.07 | [7] 1.01 | [8] 1

CN(C)CCOC(=O)COc1ccc(Cl)cc1 [Meclofenoxate hydrochloride]
inactive: [1] 0.977 | [2] 0.942 | [3] 0.977 | [4] 0.935 | [5] 0.996 | [6] 0.985 | [7] 1.01 | [8] 0.995

C[C@]12C=CC(=O)C=C1CC[C@H]1[C@@H]3C[C@@H](O)[C@](O)(C(=O)CO)[C@@]3(C)C[C@H](O)[C@@]12F [Triamcinolone]
inactive: [1] 1 | [2] 0.977 | [3] 1 | [4] 1 | [5] 1.01 | [6] 0.98 | [7] 0.997 | [8] 1.01

C#C[C@]1(O)CC[C@H]2[C@@H]3CCC4=CC(=O)CC[C@@H]4[C@H]3CC[C@@]21C [Norethindrone]
inactive: [1] 1.01 | [2] 0.977 | [3] 0.996 | [4] 0.988 | [5] 0.997 | [6] 1.03 | [7] 1.01 | [8] 0.993

Nc1ccc(S(=O)(=O)Nc2nccs2)cc1 [Sulfathiazole]
inactive: [1] 1.02 | [2] 1 | [3] 1.01 | [4] 1.01 | [5] 0.995 | [6] 1.01 | [7] 0.985 | [8] 0.974

OC(CCN1CCCCC1)(c1ccccc1)c1ccccc1 [Pridinol methanesulfonate salt]
inactive: [1] 0.993 | [2] 1.02 | [3] 1.07 | [4] 0.988 | [5] 0.963 | [6] 0.953 | [7] 0.991 | [8] 0.994

Nc1ccc(S(N)(=O)=O)cc1 [Sulfanilamide]
inactive: [1] 1.03 | [2] 1.04 | [3] 1.05 | [4] 1.01 | [5] 1.03 | [6] 1.06 | [7] 0.993 | [8] 1

NC1CCN(c2c(F)cc3c(=O)c(C(=O)O)cn(C4CC4)c3c2Cl)C1 (stereo not given) [Clinafloxacin]
active: [1] 0.00836 | [2] 0.0463 | [3] 0.023 | [4] 0.0284 | [5] 0.0165 | [6] 0.0148 | [7] 0.00822 | [8] 0.00725

O=C(NC(Cc1cc(=O)[nH]c2ccccc12)C(=O)O)c1ccc(Cl)cc1 (stereo not given) [Rebamipide]
inactive: [1] 1 | [2] 1.03 | [3] 1.03 | [4] 0.997 | [5] 1.06 | [6] 1.09 | [7] 0.99 | [8] 0.998

O=S(=O)(O)CCS [Coenzyme M]
inactive: [1] 1 | [2] 1.02 | [3] 1.01 | [4] 0.997 | [5] 1.01 | [6] 1.01 | [7] 1.01 | [8] 1

CC(C)/N=c1\cc2n(-c3ccc(Cl)cc3)c3ccccc3nc-2cc1Nc1ccc(Cl)cc1 [Clofazimine]
active: [5] 0.0291 | [6] 0.0974
inactive: [1] 0.99 | [2] 0.996 | [3] 1 | [4] 1.03 | [7] 0.972 | [8] 1.02

CN(C(=O)CN(CCO)CC(=O)N(C)C(C)(C)Cc1ccccc1)C(C)(C)Cc1ccccc1 [Oxethazaine]
inactive: [1] 0.974 | [2] 1.01 | [3] 0.99 | [4] 0.995 | [5] 0.688 | [6] 0.646 | [7] 1.01 | [8] 0.966

CN1CCOC(c2ccccc2)c2ccccc2C1 (stereo not given) [Nefopam hydrochloride]
inactive: [1] 0.987 | [2] 0.993 | [3] 0.983 | [4] 1 | [5] 0.992 | [6] 0.982 | [7] 1 | [8] 0.988

COc1ccc(C(=O)c2ccccc2)c(O)c1 [Oxybenzone]
inactive: [1] 1.03 | [2] 1.03 | [3] 1 | [4] 1 | [5] 1.05 | [6] 1.06 | [7] 1 | [8] 0.954

C1CCC(C(CC2CCCCN2)C2CCCCC2)CC1 (stereo not given) [Perhexiline maleate]
inactive: [1] 0.983 | [2] 0.977 | [3] 0.931 | [4] 1.01 | [5] 0.915 | [6] 0.954 | [7] 0.994 | [8] 0.945

CCC[C@@H]1C[C@@H](C(=O)N[C@@H]([C@H]2O[C@H](SC)[C@H](O)[C@@H](O)[C@H]2O)[C@H](C)Cl)N(C)C1 [Clindamycin hydrochloride]
inactive: [7] 0.835 | [8] 0.437
active: [1] 0.722 | [2] 0.648 | [3] 0.143 | [4] 0.0588 | [5] 0.0135 | [6] 0.0132

CCCCN(CCCC)CCCOC(=O)c1ccc(N)cc1 [Butacaine]
inactive: [1] 0.988 | [2] 1.01 | [3] 0.981 | [4] 1 | [5] 1.05 | [6] 1.04 | [7] 1.01 | [8] 1

CN1[C@@H]2CC[C@H]1C[C@@H](OC(=O)c1c[nH]c3ccccc13)C2 [Tropisetron hydrochloride]
inactive: [1] 1.01 | [2] 0.997 | [3] 1.01 | [4] 1 | [5] 1.01 | [6] 1.02 | [7] 1.01 | [8] 1

CCCCN1CCCCC1C(=O)Nc1c(C)cccc1C (stereo not given) [Bupivacaine hydrochloride]
inactive: [1] 1.04 | [2] 0.973 | [3] 0.998 | [4] 0.973 | [5] 1.01 | [6] 0.998 | [7] 0.998 | [8] 0.985

C#Cc1cccc(Nc2ncnc3cc(OCCOC)c(OCCOC)cc23)c1 [Erlotinib]
inactive: [1] 1 | [2] 1.03 | [3] 1.02 | [4] 0.995 | [5] 0.967 | [6] 0.989 | [7] 0.997 | [8] 0.938

CC(C(=O)O)c1ccc(C(=O)c2ccccc2)s1 (stereo not given) [Tiaprofenic acid]
inactive: [1] 1 | [2] 1.01 | [3] 0.978 | [4] 1.01 | [5] 1.02 | [6] 1.05 | [7] 1 | [8] 0.992

N/C(=N\C(=O)c1nc(Cl)c(N)nc1N)NCc1ccccc1 [Benzamil hydrochloride]
inactive: [1] 0.972 | [2] 0.986 | [3] 0.99 | [4] 0.998 | [5] 0.996 | [6] 0.991 | [7] 0.998 | [8] 0.984

C[n+]1ccccc1/C=N/O [Pralidoxime chloride]
inactive: [1] 0.998 | [2] 1.01 | [3] 0.971 | [4] 1.01 | [5] 1.01 | [6] 1 | [7] 1.01 | [8] 1
